Results: article PMC7862700, “An all-to-all approach to the identification of sequence-specific readers for epigenetic DNA modifications on cytosine”

Key:
Test in all cases: DAPPL (digital affinity profiling via proximity ligation, sequencing); 10 mM Tris-HCl pH 7.5, 50 mM NaCl, 1 mM DTT, 4% glycerol, room temperature, 30 min; GST-TFs on glutathione beads, 16-mer random dsDNA library, 0.1% formaldehyde crosslink after washing; high values mean tight binding
Settings in all cases: protein: recombinant; tags: N-terminal GST; dsDNA, one strand shown
ERF = target: T1, ERF (Homo sapiens, UniProt P50548 1-548)
T1 sequence: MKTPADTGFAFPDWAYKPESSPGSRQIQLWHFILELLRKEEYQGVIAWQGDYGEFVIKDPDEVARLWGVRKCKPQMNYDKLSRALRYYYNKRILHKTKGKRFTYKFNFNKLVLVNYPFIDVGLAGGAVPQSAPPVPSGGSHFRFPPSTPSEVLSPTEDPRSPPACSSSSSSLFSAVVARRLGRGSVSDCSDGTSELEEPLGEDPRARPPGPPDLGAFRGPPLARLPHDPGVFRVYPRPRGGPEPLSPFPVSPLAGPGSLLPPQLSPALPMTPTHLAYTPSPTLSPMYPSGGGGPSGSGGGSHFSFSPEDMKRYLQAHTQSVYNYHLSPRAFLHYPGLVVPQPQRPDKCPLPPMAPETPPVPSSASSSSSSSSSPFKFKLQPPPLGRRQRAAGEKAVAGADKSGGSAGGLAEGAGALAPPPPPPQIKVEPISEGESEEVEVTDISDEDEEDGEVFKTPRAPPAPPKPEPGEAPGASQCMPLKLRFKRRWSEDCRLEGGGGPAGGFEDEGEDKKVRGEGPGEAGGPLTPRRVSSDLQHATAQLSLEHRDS
Procedure, shortened: (§1)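 Yeast served to express human transcription factors as GST fusions, which were then captured on glutathione beads and labelled with DNA barcodes. Pooled with a tag-only sample, they were incubated with 200 nmole of a 16-mer random double-stranded DNA library for 30 min at room temperature in Tris/NaCl/DTT/glycerol buffer, washed, crosslinked with 0.1% formaldehyde, ligated by proximity, amplified by PCR and sequenced. Dividing each hexamer's read frequency for a factor by its frequency for the tag-only sample gives the binding signal.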

ETV3L = target: T2, ETV3L (Homo sapiens, UniProt Q6ZN32 1-361)
T2 sequence: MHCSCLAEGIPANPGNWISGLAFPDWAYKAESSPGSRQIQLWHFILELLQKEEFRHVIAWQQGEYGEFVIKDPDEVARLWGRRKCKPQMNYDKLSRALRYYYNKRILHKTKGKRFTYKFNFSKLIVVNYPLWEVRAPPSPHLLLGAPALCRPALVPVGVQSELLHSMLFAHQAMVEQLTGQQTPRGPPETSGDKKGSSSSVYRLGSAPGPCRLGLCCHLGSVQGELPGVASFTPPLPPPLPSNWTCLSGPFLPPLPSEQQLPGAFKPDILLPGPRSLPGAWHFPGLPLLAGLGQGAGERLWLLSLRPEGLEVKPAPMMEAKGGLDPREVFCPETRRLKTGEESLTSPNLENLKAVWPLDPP
Procedure, shortened: as §1

ETS2 = target: T3, ETS2 (Homo sapiens, UniProt P15036 1-469)
T3 sequence: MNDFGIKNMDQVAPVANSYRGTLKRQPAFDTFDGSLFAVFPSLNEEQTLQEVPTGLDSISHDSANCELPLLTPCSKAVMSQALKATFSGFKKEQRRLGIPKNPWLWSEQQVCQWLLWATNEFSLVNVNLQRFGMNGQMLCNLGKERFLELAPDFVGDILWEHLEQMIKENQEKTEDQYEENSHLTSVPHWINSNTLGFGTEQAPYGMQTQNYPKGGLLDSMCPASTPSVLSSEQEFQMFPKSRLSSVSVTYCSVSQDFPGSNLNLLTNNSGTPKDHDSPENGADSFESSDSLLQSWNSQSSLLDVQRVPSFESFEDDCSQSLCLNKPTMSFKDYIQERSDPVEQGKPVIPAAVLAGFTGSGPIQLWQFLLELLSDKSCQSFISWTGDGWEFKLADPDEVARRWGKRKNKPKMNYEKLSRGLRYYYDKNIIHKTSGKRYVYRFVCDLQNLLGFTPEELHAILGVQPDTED
Procedure, shortened: as §1

SPDEF = target: T4, SPDEF (Homo sapiens, UniProt O95238 1-335)
T4 sequence: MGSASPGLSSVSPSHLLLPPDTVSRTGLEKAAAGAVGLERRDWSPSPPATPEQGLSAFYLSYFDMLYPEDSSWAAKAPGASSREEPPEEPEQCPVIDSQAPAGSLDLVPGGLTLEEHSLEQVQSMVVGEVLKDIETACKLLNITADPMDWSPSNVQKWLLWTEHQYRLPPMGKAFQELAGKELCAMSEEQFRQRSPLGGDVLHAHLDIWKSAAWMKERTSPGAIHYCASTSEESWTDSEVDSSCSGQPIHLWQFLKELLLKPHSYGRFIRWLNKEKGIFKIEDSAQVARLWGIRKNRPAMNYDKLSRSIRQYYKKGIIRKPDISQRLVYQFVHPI
Procedure, shortened: as §1

ETV7 = target: T5, ETV7 (Homo sapiens, UniProt Q9Y603 1-341)
T5 sequence: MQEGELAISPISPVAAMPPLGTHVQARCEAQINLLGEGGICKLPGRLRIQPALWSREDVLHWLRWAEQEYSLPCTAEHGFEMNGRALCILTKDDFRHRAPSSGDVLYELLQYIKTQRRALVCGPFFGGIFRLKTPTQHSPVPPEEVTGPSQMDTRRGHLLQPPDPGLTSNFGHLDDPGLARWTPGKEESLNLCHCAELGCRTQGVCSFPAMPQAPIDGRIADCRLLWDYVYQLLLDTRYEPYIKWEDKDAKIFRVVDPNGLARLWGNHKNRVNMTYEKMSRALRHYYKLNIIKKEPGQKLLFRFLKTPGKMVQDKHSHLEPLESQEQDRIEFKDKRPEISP
Procedure, shortened: as §1

ELF5 = target: T6, ELF5 (Homo sapiens, UniProt Q9UKW6-2 1-255)
T6 sequence: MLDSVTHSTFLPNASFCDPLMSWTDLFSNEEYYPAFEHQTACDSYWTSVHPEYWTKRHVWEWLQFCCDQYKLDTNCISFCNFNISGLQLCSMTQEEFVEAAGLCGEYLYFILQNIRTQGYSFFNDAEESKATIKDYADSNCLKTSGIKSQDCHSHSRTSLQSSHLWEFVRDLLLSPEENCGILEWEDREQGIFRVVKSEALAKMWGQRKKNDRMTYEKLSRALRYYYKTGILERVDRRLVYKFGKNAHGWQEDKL
Procedure, shortened: as §1

ETV3 = target: T7, ETV3 (Homo sapiens, UniProt P41162-2 1-143)
T7 sequence: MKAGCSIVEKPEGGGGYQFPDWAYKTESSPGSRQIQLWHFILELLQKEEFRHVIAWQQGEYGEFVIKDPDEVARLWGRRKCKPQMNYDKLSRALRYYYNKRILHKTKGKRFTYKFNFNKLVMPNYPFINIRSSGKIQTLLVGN
Procedure, shortened: as §1

ETV6 = ETV6 (Homo sapiens, UniProt P41212 1-452)
Sequence of ETV6 (P41212 whole entry): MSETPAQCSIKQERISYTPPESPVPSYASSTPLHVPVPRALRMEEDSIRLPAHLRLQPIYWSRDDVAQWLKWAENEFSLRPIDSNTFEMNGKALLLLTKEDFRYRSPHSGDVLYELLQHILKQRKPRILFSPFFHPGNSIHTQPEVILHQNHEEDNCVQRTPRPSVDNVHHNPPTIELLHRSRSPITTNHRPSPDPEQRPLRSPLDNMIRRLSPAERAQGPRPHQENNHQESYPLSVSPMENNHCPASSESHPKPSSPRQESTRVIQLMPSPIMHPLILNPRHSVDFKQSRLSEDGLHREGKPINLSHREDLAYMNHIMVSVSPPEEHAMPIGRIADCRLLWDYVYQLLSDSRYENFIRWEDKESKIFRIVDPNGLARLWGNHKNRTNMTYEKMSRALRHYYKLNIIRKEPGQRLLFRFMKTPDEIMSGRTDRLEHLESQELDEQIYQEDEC
Procedure, shortened: as §1

Row | Sequence | binding signal (ERF) | binding signal (ETV3L) | binding signal (ETS2) | binding signal (SPDEF) | binding signal (ETV7) | binding signal (ELF5) | binding signal (ETV3) | binding signal (ETV6)
1 | TACGGC | 1.32 fold enrichment (6-mer frequency, TF over GST control) | 1.26 fold enrichment (6-mer frequency, TF over GST control) | 1.22 fold enrichment (6-mer frequency, TF over GST control) | 1.18 fold enrichment (6-mer frequency, TF over GST control) | 1.13 fold enrichment (6-mer frequency, TF over GST control) | 1.2 fold enrichment (6-mer frequency, TF over GST control) | 1.21 fold enrichment (6-mer frequency, TF over GST control) | 1.2 fold enrichment (6-mer frequency, TF over GST control)
2 | ATGGAA | 1.23 fold enrichment (6-mer frequency, TF over GST control) | 1.18 fold enrichment (6-mer frequency, TF over GST control) | 1.23 fold enrichment (6-mer frequency, TF over GST control) | 1.2 fold enrichment (6-mer frequency, TF over GST control) | 1.35 fold enrichment (6-mer frequency, TF over GST control) | 1.13 fold enrichment (6-mer frequency, TF over GST control) | 1.2 fold enrichment (6-mer frequency, TF over GST control) | 1.28 fold enrichment (6-mer frequency, TF over GST control)
3 | GAAGTA | 1.79 fold enrichment (6-mer frequency, TF over GST control) | 1.79 fold enrichment (6-mer frequency, TF over GST control) | 2.08 fold enrichment (6-mer frequency, TF over GST control) | 2.1 fold enrichment (6-mer frequency, TF over GST control) | 2.08 fold enrichment (6-mer frequency, TF over GST control) | 2.34 fold enrichment (6-mer frequency, TF over GST control) | 2.11 fold enrichment (6-mer frequency, TF over GST control) | 2.52 fold enrichment (6-mer frequency, TF over GST control)
4 | GTTCCG | 1.74 fold enrichment (6-mer frequency, TF over GST control) | 1.93 fold enrichment (6-mer frequency, TF over GST control) | 1.98 fold enrichment (6-mer frequency, TF over GST control) | 2.25 fold enrichment (6-mer frequency, TF over GST control) | 1.67 fold enrichment (6-mer frequency, TF over GST control) | 2.5 fold enrichment (6-mer frequency, TF over GST control) | 2.17 fold enrichment (6-mer frequency, TF over GST control) | 1.9 fold enrichment (6-mer frequency, TF over GST control)
5 | CCCGGC | 1.06 fold enrichment (6-mer frequency, TF over GST control) | 1.19 fold enrichment (6-mer frequency, TF over GST control) | 1.16 fold enrichment (6-mer frequency, TF over GST control) | 1.28 fold enrichment (6-mer frequency, TF over GST control) | 1.13 fold enrichment (6-mer frequency, TF over GST control) | 1.14 fold enrichment (6-mer frequency, TF over GST control) | 1.27 fold enrichment (6-mer frequency, TF over GST control) | 1.22 fold enrichment (6-mer frequency, TF over GST control)
6 | ATCACT | 1.16 fold enrichment (6-mer frequency, TF over GST control) | 1.16 fold enrichment (6-mer frequency, TF over GST control) | 1.22 fold enrichment (6-mer frequency, TF over GST control) | 1.22 fold enrichment (6-mer frequency, TF over GST control) | 1.26 fold enrichment (6-mer frequency, TF over GST control) | 1.27 fold enrichment (6-mer frequency, TF over GST control) | 1.15 fold enrichment (6-mer frequency, TF over GST control) | 1.28 fold enrichment (6-mer frequency, TF over GST control)
7 | AAGCAG | 1 fold enrichment (6-mer frequency, TF over GST control) | 1.04 fold enrichment (6-mer frequency, TF over GST control) | 1.14 fold enrichment (6-mer frequency, TF over GST control) | 1.13 fold enrichment (6-mer frequency, TF over GST control) | 1.14 fold enrichment (6-mer frequency, TF over GST control) | 1.19 fold enrichment (6-mer frequency, TF over GST control) | 1.1 fold enrichment (6-mer frequency, TF over GST control) | 1.11 fold enrichment (6-mer frequency, TF over GST control)
8 | CTCCTG | 1.49 fold enrichment (6-mer frequency, TF over GST control) | 1.72 fold enrichment (6-mer frequency, TF over GST control) | 1.86 fold enrichment (6-mer frequency, TF over GST control) | 1.6 fold enrichment (6-mer frequency, TF over GST control) | 1.64 fold enrichment (6-mer frequency, TF over GST control) | 1.6 fold enrichment (6-mer frequency, TF over GST control) | 1.43 fold enrichment (6-mer frequency, TF over GST control) | 1.59 fold enrichment (6-mer frequency, TF over GST control)
9 | CGCTGC | 1.28 fold enrichment (6-mer frequency, TF over GST control) | 1.17 fold enrichment (6-mer frequency, TF over GST control) | 1.28 fold enrichment (6-mer frequency, TF over GST control) | 1.15 fold enrichment (6-mer frequency, TF over GST control) | 1.03 fold enrichment (6-mer frequency, TF over GST control) | 1.07 fold enrichment (6-mer frequency, TF over GST control) | 1.13 fold enrichment (6-mer frequency, TF over GST control) | 1.18 fold enrichment (6-mer frequency, TF over GST control)
